Paper PMC11006913

Legend:
Assay in all cases: PBM; 200 nM protein, PBS
Settings in all cases: dsDNA, one strand shown
CRX [1] = biological target: CRX (Homo sapiens, UniProt O43186 26-111)
CRX [2] = biological target: CRX (Homo sapiens, UniProt O43186 26-111, E42D)
CRX [3] = biological target: CRX (Homo sapiens, UniProt O43186 26-111, R41L)
Sequence of CRX (Homo sapiens, UniProt O43186 26-111, R41L) (O43186 26-111 R41L): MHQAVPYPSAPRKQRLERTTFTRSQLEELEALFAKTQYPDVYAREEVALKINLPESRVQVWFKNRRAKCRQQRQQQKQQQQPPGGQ

Sequence of CRX (Homo sapiens, UniProt O43186 26-111) (O43186 26-111): as the sequence (O43186 26-111 R41L) above, with L16R counted along it
Sequence of CRX (Homo sapiens, UniProt O43186 26-111, E42D) (O43186 26-111 E42D): as the sequence (O43186 26-111 R41L) above, with L16R, E17D counted along it

For CGGGACCC, which binding signal (CRX [1]) is on record?
Its binding signal is 8.17 upbm affinity estimate (log intensity, higher = more binding, comparable within an allelic series).

What about the binding signal (CRX [2]) of the same sequence?
The binding signal was 8.21 upbm affinity estimate (log intensity, higher = more binding, comparable within an allelic series).

What about the binding signal (CRX [3]) of the same sequence?
Its binding signal is 8.21 upbm affinity estimate (log intensity, higher = more binding, comparable within an allelic series).

How did the binding signal (CRX [1]) turn out when CTTGCTAC was run?
The binding signal was 8.21 upbm affinity estimate (log intensity, higher = more binding, comparable within an allelic series).

What about the binding signal (CRX [2]) of the same sequence?
Its binding signal is 8.34 upbm affinity estimate (log intensity, higher = more binding, comparable within an allelic series).

What about the binding signal (CRX [3]) of the same sequence?
The binding signal was 8.28 upbm affinity estimate (log intensity, higher = more binding, comparable within an allelic series).

Which results are given for CACCAGTC?
binding signal (CRX [1]): 8.16 upbm affinity estimate (log intensity, higher = more binding, comparable within an allelic series); binding signal (CRX [2]): 8.23 upbm affinity estimate (log intensity, higher = more binding, comparable within an allelic series); binding signal (CRX [3]): 8.2 upbm affinity estimate (log intensity, higher = more binding, comparable within an allelic series)

With ACGGTCCG as the sequence, how does the binding signal (CRX [1]) read?
The binding signal was 8.25 upbm affinity estimate (log intensity, higher = more binding, comparable within an allelic series).

And the binding signal (CRX [2])?
Its binding signal is 8.46 upbm affinity estimate (log intensity, higher = more binding, comparable within an allelic series).

What about the binding signal (CRX [3]) of the same sequence?
The binding signal was 8.16 upbm affinity estimate (log intensity, higher = more binding, comparable within an allelic series).

How did the binding signal (CRX [1]) turn out when CCACCGAG was run?
Its binding signal is 8.14 upbm affinity estimate (log intensity, higher = more binding, comparable within an allelic series).

What about the binding signal (CRX [2]) of the same sequence?
The binding signal was 8.21 upbm affinity estimate (log intensity, higher = more binding, comparable within an allelic series).

What about the binding signal (CRX [3]) of the same sequence?
The binding signal was 8.2 upbm affinity estimate (log intensity, higher = more binding, comparable within an allelic series).

What does the source list for GATTATCC?
binding signal (CRX [1]): 12.9 upbm affinity estimate (log intensity, higher = more binding, comparable within an allelic series); binding signal (CRX [2]): 12.9 upbm affinity estimate (log intensity, higher = more binding, comparable within an allelic series); binding signal (CRX [3]): 12.8 upbm affinity estimate (log intensity, higher = more binding, comparable within an allelic series)

For AGATTATG, which binding signal (CRX [1]) is on record?
The binding signal was 12.7 upbm affinity estimate (log intensity, higher = more binding, comparable within an allelic series).

And the binding signal (CRX [2])?
Its binding signal is 12.6 upbm affinity estimate (log intensity, higher = more binding, comparable within an allelic series).

And the binding signal (CRX [3])?
Its binding signal is 12.6 upbm affinity estimate (log intensity, higher = more binding, comparable within an allelic series).

What does the source list for ATAAAACC?
binding signal (CRX [1]): 10.7 upbm affinity estimate (log intensity, higher = more binding, comparable within an allelic series); binding signal (CRX [2]): 10.4 upbm affinity estimate (log intensity, higher = more binding, comparable within an allelic series); binding signal (CRX [3]): 10.2 upbm affinity estimate (log intensity, higher = more binding, comparable within an allelic series)

Which binding signal (CRX [1]) does the source give for CGAGCACG here?
The binding signal was 8.2 upbm affinity estimate (log intensity, higher = more binding, comparable within an allelic series).

And the binding signal (CRX [2])?
The binding signal was 8.12 upbm affinity estimate (log intensity, higher = more binding, comparable within an allelic series).

And the binding signal (CRX [3])?
The binding signal was 8.16 upbm affinity estimate (log intensity, higher = more binding, comparable within an allelic series).

Which binding signal (CRX [1]) does the source give for ACGCCACG here?
Its binding signal is 8.27 upbm affinity estimate (log intensity, higher = more binding, comparable within an allelic series).

What about the binding signal (CRX [2]) of the same sequence?
Its binding signal is 8.14 upbm affinity estimate (log intensity, higher = more binding, comparable within an allelic series).

And the binding signal (CRX [3])?
Its binding signal is 8.23 upbm affinity estimate (log intensity, higher = more binding, comparable within an allelic series).

Which binding signal (CRX [1]) does the source give for ACTGGACC here?
The binding signal was 8.04 upbm affinity estimate (log intensity, higher = more binding, comparable within an allelic series).

And the binding signal (CRX [2])?
Its binding signal is 8.07 upbm affinity estimate (log intensity, higher = more binding, comparable within an allelic series).

What about the binding signal (CRX [3]) of the same sequence?
The binding signal was 8.11 upbm affinity estimate (log intensity, higher = more binding, comparable within an allelic series).

What does the source list for CGGATTAC?
binding signal (CRX [1]): 13.4 upbm affinity estimate (log intensity, higher = more binding, comparable within an allelic series); binding signal (CRX [2]): 13.3 upbm affinity estimate (log intensity, higher = more binding, comparable within an allelic series); binding signal (CRX [3]): 13.3 upbm affinity estimate (log intensity, higher = more binding, comparable within an allelic series)

What does the source list for GCGTGCAC?
binding signal (CRX [1]): 8.43 upbm affinity estimate (log intensity, higher = more binding, comparable within an allelic series); binding signal (CRX [2]): 8.37 upbm affinity estimate (log intensity, higher = more binding, comparable within an allelic series); binding signal (CRX [3]): 8.37 upbm affinity estimate (log intensity, higher = more binding, comparable within an allelic series)

For CGAACCTC, which binding signal (CRX [1]) is on record?
The binding signal was 8.5 upbm affinity estimate (log intensity, higher = more binding, comparable within an allelic series).

And the binding signal (CRX [2])?
The binding signal was 8.36 upbm affinity estimate (log intensity, higher = more binding, comparable within an allelic series).

What about the binding signal (CRX [3]) of the same sequence?
The binding signal was 8.33 upbm affinity estimate (log intensity, higher = more binding, comparable within an allelic series).

With CAGGCTAG as the sequence, how does the binding signal (CRX [1]) read?
The binding signal was 8.3 upbm affinity estimate (log intensity, higher = more binding, comparable within an allelic series).

And the binding signal (CRX [2])?
The binding signal was 8.21 upbm affinity estimate (log intensity, higher = more binding, comparable within an allelic series).

What about the binding signal (CRX [3]) of the same sequence?
The binding signal was 8.16 upbm affinity estimate (log intensity, higher = more binding, comparable within an allelic series).

With CGATAATC as the sequence, how does the binding signal (CRX [1]) read?
Its binding signal is 12.8 upbm affinity estimate (log intensity, higher = more binding, comparable within an allelic series).

What about the binding signal (CRX [2]) of the same sequence?
The binding signal was 12.7 upbm affinity estimate (log intensity, higher = more binding, comparable within an allelic series).

What about the binding signal (CRX [3]) of the same sequence?
The binding signal was 12.7 upbm affinity estimate (log intensity, higher = more binding, comparable within an allelic series).

For ACCGCACC, which binding signal (CRX [1]) is on record?
Its binding signal is 8.25 upbm affinity estimate (log intensity, higher = more binding, comparable within an allelic series).

What about the binding signal (CRX [2]) of the same sequence?
The binding signal was 8.39 upbm affinity estimate (log intensity, higher = more binding, comparable within an allelic series).

What about the binding signal (CRX [3]) of the same sequence?
The binding signal was 8.35 upbm affinity estimate (log intensity, higher = more binding, comparable within an allelic series).

For GGGCTCCA, which binding signal (CRX [1]) is on record?
The binding signal was 8.35 upbm affinity estimate (log intensity, higher = more binding, comparable within an allelic series).

What about the binding signal (CRX [2]) of the same sequence?
The binding signal was 8.31 upbm affinity estimate (log intensity, higher = more binding, comparable within an allelic series).

What about the binding signal (CRX [3]) of the same sequence?
Its binding signal is 8.31 upbm affinity estimate (log intensity, higher = more binding, comparable within an allelic series).

Which results are given for GACCGAAC?
binding signal (CRX [1]): 7.97 upbm affinity estimate (log intensity, higher = more binding, comparable within an allelic series); binding signal (CRX [2]): 8.09 upbm affinity estimate (log intensity, higher = more binding, comparable within an allelic series); binding signal (CRX [3]): 8.18 upbm affinity estimate (log intensity, higher = more binding, comparable within an allelic series)

What does the source list for CAGGAACG?
binding signal (CRX [1]): 8.49 upbm affinity estimate (log intensity, higher = more binding, comparable within an allelic series); binding signal (CRX [2]): 8.54 upbm affinity estimate (log intensity, higher = more binding, comparable within an allelic series); binding signal (CRX [3]): 8.36 upbm affinity estimate (log intensity, higher = more binding, comparable within an allelic series)

How did the binding signal (CRX [1]) turn out when CCGGATAA was run?
The binding signal was 11.5 upbm affinity estimate (log intensity, higher = more binding, comparable within an allelic series).

And the binding signal (CRX [2])?
The binding signal was 11.3 upbm affinity estimate (log intensity, higher = more binding, comparable within an allelic series).

What about the binding signal (CRX [3]) of the same sequence?
Its binding signal is 10.9 upbm affinity estimate (log intensity, higher = more binding, comparable within an allelic series).

Which results are given for ACTGCTGG?
binding signal (CRX [1]): 8.37 upbm affinity estimate (log intensity, higher = more binding, comparable within an allelic series); binding signal (CRX [2]): 8.49 upbm affinity estimate (log intensity, higher = more binding, comparable within an allelic series); binding signal (CRX [3]): 8.37 upbm affinity estimate (log intensity, higher = more binding, comparable within an allelic series)

Which results are given for GCTTAAGC?
binding signal (CRX [1]): 12.8 upbm affinity estimate (log intensity, higher = more binding, comparable within an allelic series); binding signal (CRX [2]): 12.7 upbm affinity estimate (log intensity, higher = more binding, comparable within an allelic series); binding signal (CRX [3]): 11.7 upbm affinity estimate (log intensity, higher = more binding, comparable within an allelic series)
